Reference: PubChem BioAssay (NCATS)
“And” between values parts separate entries of the source, which are not always exact repeats. Equal entries are not always repeated. Records with an inconclusive call do not appear. Entries that show only a call come without a potency. The source made the active and inactive calls. Unless noted, the call rests on the fitted dose curve; in most records, active means well fitted curve in the direction sought with a large enough effect; inconclusive means small, poorly fitted or top-dose-only effect, or another doubt; inactive means no such curve, though single readings can be large; an effect the other way counts as inactive or inconclusive.

How the values were obtained:
[1] = Cell Viability - SK-N-SH (AID 435; calls by dose curve;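 further: potency means the concentration at half of the fitted maximal effect; compound exposure lasted 40 h at 37 °C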); conditions: SK-N-SH neuroblastoma cell viability qHTS
How it was run: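 SK-N-SH human neuroblastoma cells (1500/well) were exposed to compounds in complete medium for 40 h at 37 °C, and intracellular ATP was then measured by CellTiter-Glo luminescence. AC50 was taken from Hill fits, normalized to DMSO and 100 uM tamoxifen.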

[2] = Cellular Toxicity (caspase-3) HUV-EC-C (AID 656); conditions: HUV-EC-C cells, caspase-3 activation (apoptosis), vehicle = 0, 100 µM tamoxifen = 100%; series mostly up to 92.2 µM
How it was run: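 HUV-EC-C endothelial cells, 1000/well, were pre-incubated 5 hr at 37°C, then exposed to compounds for 16 hr at 37°C. Caspase-Glo 3/7 luminescence was read after 20 min at room temperature. AC50 came from Hill fits, normalized to DMSO and 100 uM tamoxifen.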

[3] = Cellular Toxicity (caspase-3) H-4-II-E (AID 663); conditions: H-4-II-E rat hepatoma; Potency: caspase-3 activation; series mostly up to 92.2 µM;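 further: cells exposed to compound for 16 hr before readout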
How it was run: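 Caspase 3/7 activation measured in H-4-II-E cells in complete culture medium after 16 hr treatment at 37 °C, using luciferase-coupled substrate readout; AC50 values come from Hill-equation fits of normalized concentration-response data.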

[4] = Cell Viability - LYMP2-004 (AID 966); conditions: LYMP2-004 lymphoblastoid cell viability, qHTS; series mostly up to 92.2 µM; further: nearly all actives have a fitted effect of over 65% in size
How it was run: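 AC50 values come from Hill modelling of concentration-dependent loss of intracellular ATP, measured by CellTiter-Glo luminescence. Human LYMP2-004 lymphoblastoid cells (2500/well) were exposed to compound for 24 h at 37 C.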

[5] = Cell Viability - LYMP2-005 (AID 967); conditions: LYMP2-005 lymphoblastoid cell viability; series mostly up to 92.2 µM
How it was run: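 CellTiter-Glo luminescence (cellular ATP) read-out; LYMP2-005 lymphoblastoid cells, 2500/well, 5 h pre-incubation, then 24 h compound exposure at 37 C in complete medium. Tetraoctylammonium bromide positive control; AC50 by standard Hill fit.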

[6] = Cell Viability - LYMP2-013 (AID 970); conditions: LYMP2-013 lymphoblastoid cells viability; series mostly up to 92.2 µM; further: nearly all actives have a fitted effect of over 55% in size; further: potency means the concentration at half of the fitted maximal effect
How it was run: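 qHTS cytotoxicity: ATP-dependent luminescence (CellTiter-Glo, 30 min room temperature) read after 24 h compound exposure at 37 C of 2500 LYMP2-013 lymphoblastoid cells per well. Concentration-response fitted with Hill equation to give AC50.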

[7] = Cell Viability - LYMP2-025 (AID 976); conditions: LYMP2-025 lymphoblastoid cell viability; series mostly up to 92.2 µM
How it was run: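 Cytotoxicity read as loss of intracellular ATP (luciferase luminescence) after 24 h compound treatment at 37 C. Uses LYMP2-025 lymphoblastoid cells in 1536-well format; Hill-equation modelling gives AC50; tetraoctylammonium bromide as positive control.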

[8] = Cell Viability - LYMP2-007 (AID 979); conditions: LYMP2-007 lymphoblastoid cell viability; series mostly up to 92.2 µM;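 further: cells exposed to compound for 24 h before reading; nearly all actives have a fitted effect of over 60% in size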
How it was run: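 AC50 values come from Hill-equation fits of luminescent intracellular ATP (CellTiter-Glo, 30 min, room temperature) following 24 h compound exposure at 37 C. Cells: LYMP2-007 lymphoblastoid line, 2500 per well, in complete culture medium.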

[9] = Cell Viability - LYMP2-014 (AID 983); conditions: LYMP2-014 lymphoblastoid cells, viability qHTS; series mostly up to 92.2 µM; further: nearly all actives have a fitted effect of over 50% in size
How it was run: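 Intracellular ATP loss, read by luciferase luminescence, measures acute cytotoxicity after 24 h compound exposure of lymphoblastoid LYMP2-014 cells (2500/well, 37 C). Concentration-response data fitted to the Hill equation for AC50.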

[10] = Cell Viability - LYMP2-018 (AID 985); conditions: LYMP2-018 lymphoblastoid cells, viability (qHTS); series mostly up to 92.2 µM; further: nearly all actives have a fitted effect of over 50% in size
How it was run: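 Viability read as CellTiter-Glo luminescence (cellular ATP) after 24 hr compound exposure at 37 C of 2500 LYMP2-018 lymphoblastoid cells/well, pre-plated 5 hr. Hill-equation modelling gave AC50.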

[11] = Cell Viability - LYMP2-022 (AID 987); conditions: LYMP2-022 lymphoblastoid cell viability; series mostly up to 92.2 µM; further: nearly all actives have a fitted effect of over 55% in size; further: potency means the concentration at half of the fitted maximal effect
How it was run: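 Cytotoxicity read as decreased cellular ATP (CellTiter-Glo luminescence, 30 min room temperature) after 24 hours compound exposure of 2500 lymphoblastoid LYMP2-022 cells/well at 37 C. Concentration-response data fitted with standard Hill equation for AC50.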

[12] = Cell Viability - LYMP2-024 (AID 988); conditions: LYMP2-024 lymphoblastoid cell viability; series mostly up to 92.2 µM; further: nearly all actives have a fitted effect of over 60% in size
How it was run: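 Cytotoxicity was taken as a decrease in ATP (CellTiter-Glo luminescence) after 24 hr compound exposure at 37 C of LYMP2-024 lymphoblastoid cells, 2500 cells/well. Concentration-response data were fitted to the Hill equation to give AC50.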

[13] = qHTS assay for small molecule agonists of retinoid X receptor alpha signaling (AID 588544); conditions: HEK293T RXRa-UAS-bla, beta-lactamase reporter, 18 h; 530 nm emission
[14] = target: Thyroid hormone receptor beta (Homo sapiens) (UniProt P10828); assay: qHTS assay for small molecule agonists of thyroid hormone receptor beta signaling (AID 588545; calls by dose curve); conditions: TR-UAS-bla GripTite HEK 293, beta-lactamase ratio, agonist mode, 18 h; series mostly up to 76.7 µM
How it was run: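 Agonist activity was read as beta-lactamase CCF4 fluorescence (405 ex, 460/530 em), scaled between DMSO (0%) and 10 nM T3 (100%), then Hill-fitted for EC50 and efficacy. HEK 293 TR-UAS-bla cells in 2% charcoal/dextran FBS medium were exposed 18 h at 37 C.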

[15] = qHTS assay for small molecule antagonists of retinoid X receptor alpha signaling (AID 588546); conditions: HEK293T RXRa-UAS-bla, beta-lactamase ratio, antagonist mode; measured here: W530 green channel, cytotoxicity proxy;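 further: cells stimulated with 9-cis-retinoic acid as agonist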
How it was run: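 Beta-lactamase reporter inhibition, read as CCF4 fluorescence ratio (ex 405, em 460/530 nm) after 2 h at RT. HEK293T UAS-bla cells, 2500/well, were stimulated with 9-cis-RA at 500 or 100 nM final alongside test compound for 18 h at 37 C.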

[16] = target: Thyroid hormone receptor beta (Homo sapiens) (UniProt P10828); assay: qHTS assay for small molecule antagonists of thyroid hormone receptor beta signaling (AID 588547; active means well fitted inhibition curve with a large enough effect in the signal ratio, with a control signal flat, not every such curve was filed as active; the % refers to the signal ratio;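 further: cells stimulated with 0.4 nM T3 agonist during compound exposure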); conditions: TR-UAS-bla HEK293, beta-lactamase ratio, antagonist mode, 18 h
How it was run: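 TR-UAS-bla GripTite HEK293 cells in 2% charcoal/dextran FBS medium were preincubated 4 h at 37 C, given compound (0.59 nM to 92 uM) plus 0.4 nM T3 (final) for 18 h, then CCF4 for 2 h at RT; Hill fit gave IC50.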

[17] = target: Tumor necrosis factor (Homo sapiens) (UniProt P01375); assay: qHTS assay to identify small molecules that stimulate Tumor Necrosis Factor-alpha (TNF-alpha) secretion (AID 651757; active means well fitted curve in the direction sought with a large enough effect in the signal ratio; the % refers to the signal ratio); conditions: Human cells, HTRF 665/615 ratio; series mostly up to 92.2 µM
How it was run: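 Secreted TNF-alpha quantified by TR-FRET sandwich of two labeled anti-TNF-alpha antibodies, incubated 3 hr at room temperature. Preceded by 17 hr, 37 C compound treatment of THP-1 cells at 3000 cells/well.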

[18] = qHTS assay for cell viability of HEK293 cells (AID 743288); conditions: ATP luminescence (CellTiter-Glo), 18 h, stronger effect = lower value; further: nearly all actives have a fitted effect of over 50% in size
How it was run: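 After 18 h compound exposure at 37 C, parental HEK293 cells (2,000/well) are lysed with CellTiter-Glo and luminescence is read following 30 min at room temperature.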

[19] = target: Nuclear receptor subfamily 1 group I member 2 (Rattus norvegicus) (UniProt Q9R1A7); assay: qHTS assay for small molecule activators of the rat pregnane X receptor (rPXR) signaling pathway (AID 651751; call rule not given here); conditions: rPXR reporter cells, luciferase (One-Glo), 24 h
[20] = MultiTox-Fluor Cytotoxicity Assay - LYMP1-002 - Dead Cells (AID 960); conditions: LYMP1-002 lymphoblastoid cells, dead-cell protease fluorescence; series mostly up to 46.1 µM; further: nearly all actives have a fitted effect of over 60% in size
How it was run: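 Dead-cell fluorescence (Ex/Em 485/520) after 16 h compound exposure at 37 C of LYMP1-002 lymphoblastoid cells in complete medium; AC50 by Hill equation, with data scaled between DMSO and 15 uM tetraoctylammonium bromide.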

Sequence of Tumor necrosis factor (Homo sapiens) (P01375 whole entry, looked up): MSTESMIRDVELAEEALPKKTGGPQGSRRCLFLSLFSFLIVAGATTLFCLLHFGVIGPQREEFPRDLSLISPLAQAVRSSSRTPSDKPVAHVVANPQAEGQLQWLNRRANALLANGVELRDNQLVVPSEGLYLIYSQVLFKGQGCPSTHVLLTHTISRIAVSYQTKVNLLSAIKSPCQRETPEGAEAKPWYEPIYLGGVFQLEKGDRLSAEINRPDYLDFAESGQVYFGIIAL
Sequence of Nuclear receptor subfamily 1 group I member 2 (Rattus norvegicus) (Q9R1A7 whole entry, looked up): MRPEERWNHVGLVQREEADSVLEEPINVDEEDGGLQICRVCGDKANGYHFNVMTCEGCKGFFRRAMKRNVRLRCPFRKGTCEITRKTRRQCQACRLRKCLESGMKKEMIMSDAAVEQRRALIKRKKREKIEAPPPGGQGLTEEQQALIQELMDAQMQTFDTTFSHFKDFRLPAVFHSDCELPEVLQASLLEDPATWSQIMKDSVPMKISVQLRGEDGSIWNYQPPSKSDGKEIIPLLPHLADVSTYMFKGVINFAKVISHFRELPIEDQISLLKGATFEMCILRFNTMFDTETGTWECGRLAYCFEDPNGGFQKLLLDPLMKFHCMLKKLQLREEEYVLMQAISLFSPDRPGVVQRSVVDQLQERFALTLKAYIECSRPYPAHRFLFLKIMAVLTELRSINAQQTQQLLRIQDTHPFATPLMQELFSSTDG
Sequence of Thyroid hormone receptor beta (Homo sapiens) (P10828 whole entry, looked up): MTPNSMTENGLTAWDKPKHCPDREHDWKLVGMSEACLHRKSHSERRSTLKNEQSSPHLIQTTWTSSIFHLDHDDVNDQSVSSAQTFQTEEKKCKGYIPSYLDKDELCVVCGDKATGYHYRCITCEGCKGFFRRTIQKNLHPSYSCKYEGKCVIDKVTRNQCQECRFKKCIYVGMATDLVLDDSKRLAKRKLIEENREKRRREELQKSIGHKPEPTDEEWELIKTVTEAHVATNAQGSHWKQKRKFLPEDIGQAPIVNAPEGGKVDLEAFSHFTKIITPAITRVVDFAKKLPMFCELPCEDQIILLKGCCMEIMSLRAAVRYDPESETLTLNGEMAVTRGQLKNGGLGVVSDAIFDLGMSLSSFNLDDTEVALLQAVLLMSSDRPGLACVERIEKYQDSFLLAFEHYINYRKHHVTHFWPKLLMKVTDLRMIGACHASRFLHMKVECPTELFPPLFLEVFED

Compound | Potency [1] | outcome [2] | Potency [3] | Potency [4] | Potency [5] | Potency [6] | Potency [7] | Potency [8] | Potency [9] | Potency [10] | Potency [11] | Potency [12] | max response [13] | Potency [14] | max response [15] | activity change % (negative = inhibition) [16] | outcome [17] | max response [18] | max response [19] | Potency [20]
Cc1ccc2c(C)cccc2c1 | > 92 µM (inactive) | inactive | inactive | inactive | inactive | inactive | inactive | inactive | inactive | inactive | inactive | inactive | -13.5% | inactive | 4.96% | 8.64% (inactive) | inactive | 11.2% (inactive) | -3.71% (inactive) | –
COc1c(C(C)(C)C)cc([N+](=O)[O-])c(C)c1[N+](=O)[O-] | > 92 µM (inactive) | – | inactive | inactive | inactive | inactive | inactive | inactive | inactive | inactive | inactive | inactive | -3.49% | inactive | -1.47% | 24.1% (inactive) | inactive | -7.25% (inactive) | 5.88% (inactive) | inactive
Nc1ccc(-c2ccccc2)cc1 | > 92 µM (inactive) | inactive | inactive | inactive | inactive | inactive | inactive | inactive | inactive | inactive | inactive | inactive | 9.85% | inactive | -4.26% | -2.45% (inactive) | inactive | -6.92% (inactive) | – | inactive
CCCN(CCC)c1c([N+](=O)[O-])cc(C(F)(F)F)cc1[N+](=O)[O-] | > 92 µM (inactive) | inactive | inactive | inactive | inactive | inactive | inactive | inactive | inactive | inactive | inactive | inactive | -17.3% and 1.94% | inactive | -6.59% and -3.08% | 9.18% (inactive) and -4.26% (inactive) | inactive | 12.8% (inactive) and -6.09% (inactive) | – | inactive
Clc1ccc(C(Cl)(Cl)Cl)c(Cl)c1 | > 92 µM (inactive) | inactive | inactive | inactive | inactive | inactive | inactive | inactive | inactive | inactive | inactive | inactive | -5.84% | inactive | -9.41% | 16.5% (inactive) | inactive | -3.16% (inactive) | -3.95% (inactive) | inactive
O=[N+]([O-])c1cccc(O)c1 | > 92 µM (inactive) | inactive | inactive | inactive | inactive | inactive | inactive | inactive | inactive | inactive | inactive | inactive | 0.893% | inactive | -2.66% | 6.02% (inactive) | inactive | -8.12% (inactive) | 6% (inactive) | inactive
[O-][Cl+2]([O-])O | > 92 µM (inactive) | inactive | inactive | inactive | inactive | inactive | inactive | inactive | inactive | inactive | inactive | inactive | 6.62% | – | -3.35% | – | inactive | – | 2.81% (inactive) | inactive
FC(Cl)(Cl)Cl | > 92 µM (inactive) | inactive | inactive | inactive | inactive | inactive | inactive | inactive | inactive | inactive | inactive | inactive | -11.5% | inactive | -8.6% | -7.45% (inactive) | inactive | -1.1% (inactive) | – | –
Clc1ccc(C(Cl)(Cl)Cl)cc1Cl | > 92 µM (inactive) | inactive | inactive | inactive | inactive | inactive | – | inactive | inactive | inactive | inactive | inactive | -3.09% | – | -6.09% | – | inactive | 4.98% (inactive) | 3.68% (inactive) | –
Cc1ccc(N)c(N)c1 | > 92 µM (inactive) | inactive | inactive | – | – | 39.8 µM (active) | inactive | – | inactive | – | 12.6 µM (active) | – | -6.94% | inactive | 1.53% | -28.6% (inactive) | – | -20.1% (inactive) | – | inactive
BrCC(Br)C1CCC(Br)C(Br)C1 (stereo unspecified) | > 92 µM (inactive) | inactive | – | – | inactive | inactive | inactive | inactive | inactive | inactive | inactive | inactive | 6.74% | inactive | -6.79% | 5.99% (inactive) | inactive | 1.74% (inactive) | -6.51% (inactive) | inactive
ClCC(Cl)Cl | > 92 µM (inactive) | – | inactive | inactive | inactive | inactive | inactive | inactive | inactive | inactive | inactive | inactive | -11.1% | – | 2.25% | 8.38% (inactive) | inactive | – | -0.324% (inactive) | –
C=CCCC#N | > 92 µM (inactive) | inactive | inactive | inactive | – | inactive | inactive | inactive | inactive | inactive | inactive | inactive | -8.63% | inactive | -6.48% | 9.59% (inactive) | inactive | -20.1% (inactive) | -6.54% (inactive) | inactive
CC[N+](=O)[O-] | > 92 µM (inactive) | inactive | inactive | inactive | inactive | inactive | inactive | inactive | inactive | inactive | inactive | inactive | -9.1% | – | -3.61% | -0.712% (inactive) | inactive | – | -6.68% (inactive) | inactive
